In all, about 69,000 compounds went through this assay and about 8,600 (12%) showed an effect of 50% or more. The entries come from a sample that favours strong results as a whole.

These results are taken from ChEMBL document CHEMBL4513216, “Probing the Open Global Health Chemical Diversity Library for Multistage-Active Starting Points for Next-Generation Antimalarials” (ACS Infect Dis, 2020).

This assay deals with Plasmodium berghei. Description: Screen against P. berghei liver stage (PbLuc), transformed with Luciferase, at 10uM. Format: functional, HepG2. As to conditions: tested at 10 uM.
With `CCc1ccc(CCn2cnc(C#N)n2)cc1`, the INHIBITION is given as 37.4%.

`CN(Cc1ccc(C#N)cc1)C(=O)c1ccnc(OC2CCC2)c1`: the INHIBITION was found to be 51.4%. For the compound `CCCc1ccc(C(=O)N2Cc3c(Cn4ccnc4)nn(C)c3C2)cc1`, the INHIBITION came out at 78.8%.

As to `CN1CCC(CNC(=O)NCc2ccc(F)cc2)CC1`, the INHIBITION was -33%. Consider `Cn1cccc1C(O)CNS(=O)(=O)c1ccccc1Br` (stereo unspecified), for which the INHIBITION is -29.2%. Turning to `CN(C)C(=O)CC1CC2(CCN(c3ncccn3)CC2)c2ccccc21` (stereo unspecified), the INHIBITION is 38.5%. Turning to `Cc1ccsc1CN1CCC(c2nnc(Cn3cccn3)n2C)CC1`, the INHIBITION is recorded as 25.4%.

Turning to `CN(C)CCO[C@H]1C[C@@H](O)C12CCN(c1nccc3ccccc13)CC2`, the INHIBITION is given as -3.58%.

Take `c1ccc(-c2cc(CN3CCc4cncnc4C3)on2)cc1`: the INHIBITION was determined as -28%. Consider `CN(C)C(=O)N1CCC2(CC1)C(=O)N(CC1CCOC1)c1ccccc12` (stereo unspecified), for which the INHIBITION stood at 7.5%. The same measure for `COCCC(=O)Nc1cc(CC(C)(C)C)n[nH]1`: -28.6%. As for `Cc1cnn(CC2CCCCN2CC(=O)NCc2ccccn2)c1` (stereo unspecified), the INHIBITION is reported as -4.74%. In the case of `O=C(NC1CCCN(CCCc2ccccc2)C1)c1ccc(Cl)s1` (stereo unspecified), the INHIBITION came to 35.1%.

`CC(C)CN1CCc2[nH]cnc2C12CCN(C(=O)c1cccnc1)CC2`: the INHIBITION was 16.6%. The same measure for `CC(C)c1ccc(C(CN)N2CCc3sccc3C2)cc1` (stereo unspecified): 82.2%. For the compound `Cc1cc(O)c(OCC(=O)Nc2nc3c(s2)CCCCC3)cn1`, the INHIBITION is on record as 54.9%. The same measure for `CCC1(C(=O)O)CCCN(C(=O)c2ccc(N3CCN(C)CC3)cc2)C1` (stereo unspecified): 33.7%. As to `Cc1cccc(CN2CCC3(CC2)CC(c2cccnc2)C(=O)N3C)n1` (stereo unspecified), the INHIBITION is 20.6%. Consider `Cc1noc(C(C)C)c1C(=O)NCc1cccc(N(C)C)c1`, for which the INHIBITION is on record as 6.14%.

Take `CS(=O)(=O)NC1CCc2[nH]c(=O)ccc2C1` (stereo unspecified): the INHIBITION was determined as 30.5%. As for `Cc1nccc(C2CN(S(=O)(=O)N(C)C)C2)n1`, the INHIBITION is listed as -3.02%.

`CC(=O)Nc1ccc2nc(CN(C)Cc3snnc3C)ccc2c1`: the INHIBITION is recorded as 11.4%. As to `N#Cc1ccsc1NC(=O)CCN1CCn2c(nnc2C2CC2)C1`, the INHIBITION is reported as -25.9%. Consider `CC(=O)N1CCN(C(=O)NC(C)Cn2ccnc2)CC1` (stereo unspecified), for which the INHIBITION came out at 24.2%. The same measure for `CN(C)S(=O)(=O)N1CCC2(COCc3cnc(-c4cccnc4)nc32)C1` (stereo unspecified): 59.3%; for `Cn1cc(CN2CCC3(CCN(c4cnn(C)c4)C3=O)C2)cn1` (stereo unspecified): 14.8%. As for `COc1ccc2c(c1)C1(CCN(Cc3cccnc3)CC1)N(C)CC2`, the INHIBITION is given as -27.4%. The same measure for `Cc1cn[nH]c1C1CCCCN1C(=O)CCc1c(C)n[nH]c1C` (stereo unspecified): 33.7%; for `CCc1csc(CNC2CCN(Cc3ccccc3)C2)n1` (stereo unspecified): 64%; for `CNC(=O)c1ccc(C2CN(C(=O)c3cncs3)CCO2)nc1` (stereo unspecified): 50%. For `CCOCc1ccccc1NC(=O)NCC(C)(O)c1cccs1` (stereo unspecified), the INHIBITION worked out at 0.734%. The same measure for `CN(Cc1nc(C2CC2)no1)C(=O)CN1CC(c2ccccc2)CC1=O` (stereo unspecified): 3.96%; for `Cc1ccc(C(CC(=O)O)NC(=O)CCc2cccs2)cc1` (stereo unspecified): 31%. The same measure for `CN(C)[C@@H]1CCN(C(=O)c2ccco2)[C@H]1Cc1cnn(C)c1`: 33.4%. Turning to `CCC(C)NC(=O)c1ccn(COc2ccccc2Cl)n1` (stereo unspecified), the INHIBITION was 34.2%.

Regarding `COc1ccc(C(C)NCCC(N)=O)cc1F` (stereo unspecified), the INHIBITION is 49.4%. The same measure for `COC(=O)C(c1cc(F)ccc1F)N(C)C(=O)c1ccccn1` (stereo unspecified): 36.1%.

With `CC(C)c1nc(C2CCCN2CCN2CCCCC2)no1` (stereo unspecified), the INHIBITION is -0.55%.

As to `N#Cc1cc2c(nc1O)CCCCC2`, the INHIBITION is 23.4%. For the compound `Cc1oncc1C(=O)N1CCC2(CCN(Cc3ccccn3)C2=O)C1` (stereo unspecified), the INHIBITION is 25.1%.

`O=C(Cc1cc(-c2ccc3c(c2)OCCO3)on1)NCc1ccccn1`: the INHIBITION came out at 70%. With `COc1ccccc1OCCNCc1c(C)nn(C)c1N(C)C`, the INHIBITION came to -11.98%. Regarding `COC(=O)c1cccn1C1CCN(S(=O)(=O)c2ccccc2)CC1`, the INHIBITION is recorded as 19.5%. Turning to `Cc1nc2sccn2c1CNc1cc(C(=O)O)ccc1F`, the INHIBITION is -15.7%.

With `CCCc1noc(C[S+]([O-])CC(=O)NCc2ccccc2)n1` (stereo unspecified), the INHIBITION was 23.2%. For the compound `CCCc1noc(CN2CCC(C(=O)Nc3cnn(CC)c3)CC2)n1`, the INHIBITION was found to be 22.3%.

In the case of `CC(=O)N1CCC(c2nnc3ccc(C(=O)NCC(C)C)cn23)C1` (stereo unspecified), the INHIBITION is 51.2%. On to `Cc1c(CN2CCCC(n3c(=O)oc4ccccc43)C2)cnn1C` (stereo unspecified), for which the INHIBITION worked out at 35.75%.

Consider `CCOC(=O)c1sc2ccsc2c1CNC(=O)CCOC`, for which the INHIBITION is 61.6%. Take `Cc1cc(CN2CCC(CNS(=O)(=O)c3ccc(Br)s3)CC2)c(C)o1`: the INHIBITION was 79%. `CC(C)N1CCC(N2CCN(C3CCCCC3)CC2CCO)CC1` (stereo unspecified): the INHIBITION turned out to be 22%. For the compound `O=C(NC1CC1)[C@@H]1C[C@@H]2CCN(Cc3ccoc3)C[C@@H]2O1`, the INHIBITION is 49.4%.

For the compound `CN(Cc1ccccc1)C1(C(=O)O)Cc2ccccc2C1`, the INHIBITION is given as 26.1%.

Regarding `Cc1nc(C)c(C)c(N2CCC3(CCOC3)C2)n1` (stereo unspecified), the INHIBITION worked out at -129%. As for `N[C@H]1CN(CCOc2ccc(F)cc2)C[C@@H]1C1CC1`, the INHIBITION worked out at 27.6%.

As to `O=C(c1cnc(C2CC2)nc1)N1CCCC(c2nccs2)C1` (stereo unspecified), the INHIBITION came to 52%.
